The whole screen tested about 320,000 compounds, of which about 9,100 (2.8%) were called active. Another 3% or so got no clear call; they are omitted. The entries come from a sample that favours actives as a whole. A number with no mark means an inactive call. Calls follow the shape of the dose curve; as a rule, active = well fitted activation curve with a large enough effect; inconclusive = small, poorly fitted or top-dose-only effect; inactive = no such curve, though single readings can be large or run the other way.
Potency is read from the fitted curve at half-maximal effect.

A short description of the assay: qHTS Assay for Rab9 Promoter Activators. Also: nearly all actives have a fitted effect of over 60% in size. As to activation, negative = inhibition: % of control where 0% means no effect. The settings on record: Huh7 Rab9 promoter-luciferase reporter, luminescence, 24 h; series mostly up to 9.22 µM; activation, negative = inhibition: at the top concentration. The text has this: NIH Chemical Genomics Center [NCGC] NIH Molecular Libraries Probe Production centers Network [MLPCN] MLPCN Grant: MH089537-01 Assay Submitter (PI): Yiannis A. Ioannou NCGC Assay Overview: Niemann Pick Type C (NPC) is a rare neurodegenerative lipidosis that is characterized by lipid storage in the endosomal/lysosomal system. Treatment modalities for this devastating disease are currently non-existent due to the severe obstacles associated with accessing the central nervous system with proteins or genes (Ioannou, 2000). We have developed a new paradigm, termed "Orphan Receptor Bypass Therapy" (ORByT), to address these disorders. This paradigm posits the existence of endogenous "suppressor" proteins whose expression can dramatically improve LSD pathogenesis. The goal is the identification/discovery of small chemical compounds that can modulate the expression of these proteins and provide a new treatment modality for these devastating disorders. One such protein whose overexpression reverses aspects of the NPC phenotype is Rab9. We have developed and optimized a cell based luciferase reporter assay in 1536 well format for the identification of up-regulators of the Rab9 promoter.
The Rab9 promoter is cloned in front of the luciferase reporter gene, therefore […] promoter activation results in luciferase expression. Frozen stock of the Rab9 promoter transfected Huh7 cells were obtained from the laboratory of Dr. Yiannis Ioannou (The Mount Sinai School of Medicine, New York, NY). Cells were propagated and maintained at NCGC in medium containing RPMI-1640 supplemented with 10% FBS, 2mM L-glutamine, and 50ug/ml penicillin/streptomycin. Cells were harvested in and plated for assays in OP-MEM I reduced-serum medium supplemented with 10% FBS. The Amplite luciferase reporter gene assay kit was purchased from ABD Bioquest and prepared/stored according to manufacturers recommendations. qHTS Assay Setup: 1.Dispensed 5ul of Huh7 cells stably expressing Rab9-luciferase at a density of 1500 cells per well 1536-well plates. 2.Incubate cells at 37C, 5% CO2, and 95% humidity for 2 hours. 3.Transferred 23nl per well of compound in DMSO solution. 4.Incubated at 37C, 5% CO2, and 95% humidity for 24 hours. 5.Dispensed 3ul per well of Amplite reagent(ABD Bioquest) per well. 6.Incubate at ambient for 10 minutes. 7.Read using the luminescence protocol on the ViewLux plate reader (Perkin Elmer).
(In general: qHTS replaces the single test concentration by a dilution series.)
In the case of `C[C@@H]1C[C@@H]2O[C@H]2/C=C\C=C\C(=O)Cc2c(Cl)c(O)cc(O)c2C(=O)O1`, the “activation, negative = inhibition” value is -40.2%. As to `O=C(Nc1cccc(OC(=O)N2CCCCC2)c1)N1CCOCC1`, the “activation, negative = inhibition” value is 1.14%. Consider `CC(=O)c1c(O)c(C)c(O)c(Cc2c(O)c3c(c(C(=O)/C=C/c4ccccc4)c2O)OC(C)(C)C=C3)c1O`, for which the “activation, negative = inhibition” value was -18.4% [at 46.1 µM]. Still for that read-out and setting: with `c1ccc2c(c1)[I+]c1ccccc1-2` the figure was -41.2% [at 46.1 µM].

For the compound `CC(C)(C)c1ccc(OC(=O)N2CCCCC2)cc1`, the Potency is 3160 nM (active). For `CCOC(=O)c1c(-c2ccccc2)oc2ccc(OC(=O)N(C)C)cc12`, the “activation, negative = inhibition” value is 1.01%. The same measure, in the same setting: with `CN(C)C(=O)Oc1ccc(OCc2cccc[n+]2C)cc1` the figure was -5.21%; with `CN1CCN(C(=O)COc2ccc(C(C)(C)C)cc2Br)CC1`, -3.98%. For the compound `CN(C)C(=O)Oc1ccc2c(c1)O/C(=C\c1ccccc1)C2=O`, the Potency is 1410 nM (active). Turning to `CNCC[C@H](Oc1ccc(C(F)(F)F)cc1)c1ccccc1`, the Potency result is “inactive”.

For the origin of these results see PubChem BioAssay AID485297 (National Center for Advancing Translational Sciences (NCATS), 2010).
